Assay results published in the supplement of paper PMC11732987, “Enantioselective OTUD7B fragment discovery through chemoproteomics screening and high-throughput optimisation” (Communications Chemistry, 2025).

Tests used:
Experiment in all cases: log2 ratio of Biotin-Ahx-Ub-VS probe labelling (fragment/DMSO); higher = less target engagement (more negative = stronger competition), active = hit call of the paper (q ≤ 0.05, log2 ratio ≤ -1)
Conditions in all cases: compound concentration: 200 uM; treatment time: 3 h
OTUD6B = molecular target: T1, OTUD6B (UniProt Q8N6M0)
T1 sequence (whole entry): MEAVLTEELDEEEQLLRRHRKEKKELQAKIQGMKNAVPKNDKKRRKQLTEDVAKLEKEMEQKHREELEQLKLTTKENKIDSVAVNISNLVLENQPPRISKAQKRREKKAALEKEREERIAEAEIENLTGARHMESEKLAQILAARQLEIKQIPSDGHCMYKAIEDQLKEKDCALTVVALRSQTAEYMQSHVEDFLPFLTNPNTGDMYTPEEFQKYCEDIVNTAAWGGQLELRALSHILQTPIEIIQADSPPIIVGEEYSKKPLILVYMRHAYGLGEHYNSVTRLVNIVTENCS
Procedure, shortened: (§1)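 Labelling with Biotin-Ahx-Ub-VS (0.5 µM final, 1 h) followed a 3 h triplicate treatment of HEK293T lysate (495 µg per sample, Tris/CHAPS/IGEPAL buffer with protease inhibitors) with fragment at 200 µM or vehicle. Labelled DUBs were NeutrAvidin-enriched, digested with LysC and trypsin, and run by diaPASEF LC-MS/MS. The values, average log2 fragment/vehicle ratios by unpaired t-test, come from global-median-normalised Spectronaut label-free quantities. Proteins with ≥2 unique peptides were used.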

OTUD7B = molecular target: T2, OTUD7B (UniProt Q6GQQ9)
T2 sequence (whole entry): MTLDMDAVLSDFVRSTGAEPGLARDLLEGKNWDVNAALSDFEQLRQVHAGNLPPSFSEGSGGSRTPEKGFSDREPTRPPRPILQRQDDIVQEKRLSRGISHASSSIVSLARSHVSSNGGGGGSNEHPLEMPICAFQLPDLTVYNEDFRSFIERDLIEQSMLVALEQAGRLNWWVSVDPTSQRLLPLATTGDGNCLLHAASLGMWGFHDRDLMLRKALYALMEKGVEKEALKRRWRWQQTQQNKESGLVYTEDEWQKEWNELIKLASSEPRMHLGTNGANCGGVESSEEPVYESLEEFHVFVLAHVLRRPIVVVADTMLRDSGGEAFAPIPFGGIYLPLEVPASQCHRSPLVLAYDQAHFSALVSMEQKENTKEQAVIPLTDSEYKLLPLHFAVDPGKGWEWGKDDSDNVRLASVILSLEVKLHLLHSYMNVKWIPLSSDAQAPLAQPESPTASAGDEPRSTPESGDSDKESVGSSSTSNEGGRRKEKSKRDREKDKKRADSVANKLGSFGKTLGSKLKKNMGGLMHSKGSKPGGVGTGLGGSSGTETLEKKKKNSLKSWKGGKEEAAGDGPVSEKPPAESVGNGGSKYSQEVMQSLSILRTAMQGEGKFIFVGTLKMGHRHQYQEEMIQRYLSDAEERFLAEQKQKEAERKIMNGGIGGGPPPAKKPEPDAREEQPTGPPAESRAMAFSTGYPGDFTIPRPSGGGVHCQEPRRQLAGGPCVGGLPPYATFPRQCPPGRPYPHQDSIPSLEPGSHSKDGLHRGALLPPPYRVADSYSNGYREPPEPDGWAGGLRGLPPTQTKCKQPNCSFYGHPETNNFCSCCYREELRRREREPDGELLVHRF
Procedure, shortened: as §1

PRPF8 = PRPF8 (UniProt Q6P2Q9)
Procedure, shortened: as §1

PSMD7 = molecular target: T3, PSMD7 (UniProt P51665)
T3 sequence (whole entry): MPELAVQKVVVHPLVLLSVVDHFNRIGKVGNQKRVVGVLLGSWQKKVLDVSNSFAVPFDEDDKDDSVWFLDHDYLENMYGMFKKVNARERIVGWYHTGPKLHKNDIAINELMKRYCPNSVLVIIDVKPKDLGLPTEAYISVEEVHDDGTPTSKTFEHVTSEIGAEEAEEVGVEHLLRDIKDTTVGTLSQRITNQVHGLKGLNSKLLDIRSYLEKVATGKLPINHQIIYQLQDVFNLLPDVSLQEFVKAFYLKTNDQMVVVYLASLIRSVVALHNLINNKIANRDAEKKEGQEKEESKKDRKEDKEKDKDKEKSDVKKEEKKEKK
Procedure, shortened: as §1

UCHL1 = UCHL1 (UniProt P09936)
Chain of UCHL1 (P09936 whole entry, looked up): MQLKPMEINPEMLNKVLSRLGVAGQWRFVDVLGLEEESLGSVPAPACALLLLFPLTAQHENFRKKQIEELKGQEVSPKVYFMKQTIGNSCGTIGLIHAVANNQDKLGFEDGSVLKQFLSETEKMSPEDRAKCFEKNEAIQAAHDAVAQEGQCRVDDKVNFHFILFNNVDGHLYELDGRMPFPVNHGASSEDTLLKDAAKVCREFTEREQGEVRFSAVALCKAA
Procedure, shortened: as §1

UCHL3 = molecular target: T4, UCHL3 (UniProt P15374)
T4 sequence (whole entry): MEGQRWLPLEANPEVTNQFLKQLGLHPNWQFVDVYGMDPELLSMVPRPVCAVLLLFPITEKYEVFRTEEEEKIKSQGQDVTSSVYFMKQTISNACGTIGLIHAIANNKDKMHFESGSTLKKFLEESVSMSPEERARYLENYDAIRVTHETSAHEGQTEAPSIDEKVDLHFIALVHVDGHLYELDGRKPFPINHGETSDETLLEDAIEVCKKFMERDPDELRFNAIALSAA
Procedure, shortened: as §1

UCHL5 = molecular target: T5, UCHL5 (UniProt Q9Y5K5)
T5 sequence (whole entry): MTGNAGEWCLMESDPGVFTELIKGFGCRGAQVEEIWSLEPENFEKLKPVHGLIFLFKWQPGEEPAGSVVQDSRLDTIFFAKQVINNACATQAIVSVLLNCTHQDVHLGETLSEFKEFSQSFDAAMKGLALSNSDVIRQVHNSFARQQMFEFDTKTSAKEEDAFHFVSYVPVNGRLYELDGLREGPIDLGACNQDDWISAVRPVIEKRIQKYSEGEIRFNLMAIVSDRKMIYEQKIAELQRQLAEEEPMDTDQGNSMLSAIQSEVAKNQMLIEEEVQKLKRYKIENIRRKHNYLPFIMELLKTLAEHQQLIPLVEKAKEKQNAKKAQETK
Procedure, shortened: as §1

USP10 = USP10 (UniProt Q14694)
Chain of USP10 (Q14694 whole entry): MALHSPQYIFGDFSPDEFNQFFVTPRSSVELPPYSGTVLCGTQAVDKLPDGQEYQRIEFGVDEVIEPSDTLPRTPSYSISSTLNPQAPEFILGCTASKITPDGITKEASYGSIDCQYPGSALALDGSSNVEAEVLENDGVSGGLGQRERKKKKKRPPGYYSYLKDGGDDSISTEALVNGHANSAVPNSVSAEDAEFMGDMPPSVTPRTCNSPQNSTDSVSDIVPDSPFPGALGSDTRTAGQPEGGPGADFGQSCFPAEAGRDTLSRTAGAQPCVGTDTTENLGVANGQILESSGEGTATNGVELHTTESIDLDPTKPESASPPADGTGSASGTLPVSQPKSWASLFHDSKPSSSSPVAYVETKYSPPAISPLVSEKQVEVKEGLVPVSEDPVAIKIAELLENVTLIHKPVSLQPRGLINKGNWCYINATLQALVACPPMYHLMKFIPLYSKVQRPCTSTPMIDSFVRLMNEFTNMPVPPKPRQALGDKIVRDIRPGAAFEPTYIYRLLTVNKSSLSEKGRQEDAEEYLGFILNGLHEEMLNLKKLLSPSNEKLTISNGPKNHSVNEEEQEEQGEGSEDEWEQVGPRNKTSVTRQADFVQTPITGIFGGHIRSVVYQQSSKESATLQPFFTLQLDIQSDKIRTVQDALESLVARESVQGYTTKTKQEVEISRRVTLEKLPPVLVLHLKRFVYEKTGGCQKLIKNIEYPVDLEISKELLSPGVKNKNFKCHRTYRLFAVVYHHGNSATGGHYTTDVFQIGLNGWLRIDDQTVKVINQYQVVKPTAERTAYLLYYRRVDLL
Procedure, shortened: as §1

USP15 = molecular target: T6, USP15 (UniProt Q9Y4E8)
T6 sequence (whole entry): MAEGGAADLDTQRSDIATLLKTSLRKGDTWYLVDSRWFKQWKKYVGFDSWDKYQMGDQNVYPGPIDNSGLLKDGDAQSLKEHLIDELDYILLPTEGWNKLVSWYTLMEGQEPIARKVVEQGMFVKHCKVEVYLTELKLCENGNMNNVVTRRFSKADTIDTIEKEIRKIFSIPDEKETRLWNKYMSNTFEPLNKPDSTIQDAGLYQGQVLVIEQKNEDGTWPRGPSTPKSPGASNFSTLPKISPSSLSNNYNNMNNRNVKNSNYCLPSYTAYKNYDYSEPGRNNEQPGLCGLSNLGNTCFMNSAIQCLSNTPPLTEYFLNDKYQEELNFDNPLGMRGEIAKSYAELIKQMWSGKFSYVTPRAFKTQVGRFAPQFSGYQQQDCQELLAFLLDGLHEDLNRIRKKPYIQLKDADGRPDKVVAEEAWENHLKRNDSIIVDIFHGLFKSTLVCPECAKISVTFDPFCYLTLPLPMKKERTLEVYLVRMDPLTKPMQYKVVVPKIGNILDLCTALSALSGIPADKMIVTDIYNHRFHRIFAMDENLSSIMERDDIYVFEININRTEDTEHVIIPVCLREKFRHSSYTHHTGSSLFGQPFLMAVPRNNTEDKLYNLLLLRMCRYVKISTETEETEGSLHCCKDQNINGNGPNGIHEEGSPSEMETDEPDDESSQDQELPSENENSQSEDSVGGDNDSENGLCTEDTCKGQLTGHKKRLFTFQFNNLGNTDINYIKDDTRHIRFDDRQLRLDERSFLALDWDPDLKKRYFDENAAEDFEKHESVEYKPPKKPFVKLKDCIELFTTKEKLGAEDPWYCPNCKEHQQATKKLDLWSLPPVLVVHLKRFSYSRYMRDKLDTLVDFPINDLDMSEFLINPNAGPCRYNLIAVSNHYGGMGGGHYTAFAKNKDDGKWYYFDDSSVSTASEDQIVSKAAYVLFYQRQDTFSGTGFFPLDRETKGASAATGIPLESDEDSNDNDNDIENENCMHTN
Procedure, shortened: as §1

USP16 = USP16 (UniProt Q9Y5T5)
Chain of USP16 (Q9Y5T5 whole entry, looked up): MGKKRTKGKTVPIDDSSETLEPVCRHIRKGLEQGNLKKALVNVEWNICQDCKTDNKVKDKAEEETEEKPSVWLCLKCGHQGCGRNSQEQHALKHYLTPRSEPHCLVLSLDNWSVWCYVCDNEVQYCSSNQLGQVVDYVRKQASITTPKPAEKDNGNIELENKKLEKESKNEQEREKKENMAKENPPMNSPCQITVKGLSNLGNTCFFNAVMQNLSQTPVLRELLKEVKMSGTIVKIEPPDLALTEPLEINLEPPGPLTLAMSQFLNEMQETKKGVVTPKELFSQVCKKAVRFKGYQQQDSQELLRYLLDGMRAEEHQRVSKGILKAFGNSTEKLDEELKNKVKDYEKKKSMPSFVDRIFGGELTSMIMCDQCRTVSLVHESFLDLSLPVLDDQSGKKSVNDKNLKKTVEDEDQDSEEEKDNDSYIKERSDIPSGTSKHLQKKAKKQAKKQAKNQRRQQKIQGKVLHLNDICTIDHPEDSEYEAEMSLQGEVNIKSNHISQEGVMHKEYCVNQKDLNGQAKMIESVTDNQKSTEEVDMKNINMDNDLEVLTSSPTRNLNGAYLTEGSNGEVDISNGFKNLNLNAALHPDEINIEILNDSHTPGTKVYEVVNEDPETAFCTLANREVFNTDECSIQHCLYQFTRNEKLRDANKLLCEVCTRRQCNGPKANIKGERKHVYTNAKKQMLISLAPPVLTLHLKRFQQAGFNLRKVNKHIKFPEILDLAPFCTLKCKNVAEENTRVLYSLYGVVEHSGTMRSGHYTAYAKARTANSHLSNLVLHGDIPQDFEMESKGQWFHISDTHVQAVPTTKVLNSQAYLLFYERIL
Procedure, shortened: as §1

Measured: log2 ratio of Biotin-Ahx-Ub-VS probe labelling

CCC1c2ccsc2CCN1C(=O)CCl (stereo not given)
active: UCHL1 -1.35
inactive: OTUD6B -0.158 | OTUD7B -0.505 | PRPF8 0.237 | PSMD7 -0.0765 | UCHL3 -0.00293 | UCHL5 -0.25 | USP10 -0.134 | USP15 -0.298 | USP16 -0.5
